This is part of a sample that, as a whole, favours compounds with a hit. Of some 83,000 tested, about 20% had one in any assay.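 Treatment: one concentration, 48 hours, 96-well format. Scoring: percent growth, with anything below 10 considered active.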 Activity calls are given as the source filed them.
Columns and labels:
Experiment in all cases: NCI-60 one-dose screen, 48 h (100 = growth as untreated, 0 = no growth, -100 = all killed)
Conditions in all cases: 10 µM unless noted
NCI-H23 lung = test system: NCI-H23 lung
NCI-H226 lung = test system: NCI-H226 lung
NCI-H322M lung = test system: NCI-H322M lung
HOP-62 NSCLC = test system: HOP-62 NSCLC
NCI-H460 lung = test system: NCI-H460 lung
HOP-92 NSCLC = test system: HOP-92 NSCLC
NCI-H522 lung = test system: NCI-H522 lung
A549/ATCC NSCLC = test system: A549/ATCC NSCLC
786-0 renal = test system: 786-0 renal
COLO 205 colon = test system: COLO 205 colon
DU-145 prostate = test system: DU-145 prostate
K-562 leukemia = test system: K-562 leukemia
MALME-3M melanoma = test system: MALME-3M melanoma
MDA-MB-231 breast = test system: MDA-MB-231 breast
RXF 393 renal = test system: RXF 393 renal
SF-268 CNS = test system: SF-268 CNS
SF-295 CNS = test system: SF-295 CNS
SF-539 CNS = test system: SF-539 CNS
UACC-257 melanoma = test system: UACC-257 melanoma
M14 melanoma = test system: M14 melanoma

Measured: growth

Cc1ccc(Cl)cc1NC(=O)N/C(N)=N/c1nc2ccccc2s1
inactive: NCI-H322M lung 18.6% | MALME-3M melanoma 15.6% | SF-268 CNS 15.4% | UACC-257 melanoma 44.8%
active: NCI-H23 lung -9.8% | NCI-H226 lung 0.832% | HOP-62 NSCLC -11.7% | NCI-H460 lung -8.76% | HOP-92 NSCLC -23% | NCI-H522 lung -61.9% | A549/ATCC NSCLC -36.9% | 786-0 renal -2.48% | COLO 205 colon -91.1% | DU-145 prostate -35% | K-562 leukemia 4.45% | MDA-MB-231 breast -42.7% | RXF 393 renal -28.5% | SF-295 CNS -49.6% | SF-539 CNS -51.2% | M14 melanoma -17.1%

COc1ccc(Nc2ncnc3sc4c(c23)CCN(Cc2ccccc2)C4)cc1
inactive: NCI-H23 lung 91.8% | NCI-H226 lung 84.3% | NCI-H322M lung 93.7% | HOP-62 NSCLC 81.9% | NCI-H460 lung 71% | HOP-92 NSCLC 85.7% | NCI-H522 lung 63.2% | A549/ATCC NSCLC 77.3% | 786-0 renal 76.4% | COLO 205 colon 106% | DU-145 prostate 94.3% | K-562 leukemia 45.3% | MALME-3M melanoma 107% | MDA-MB-231 breast 87.5% | RXF 393 renal 74.6% | SF-268 CNS 66.1% | SF-295 CNS 67.6% | SF-539 CNS 91.3% | UACC-257 melanoma 94.6% | M14 melanoma 81.1%

COc1cc(C2CC(c3ccc(Cl)cc3)=Nc3c(N)nc(N)nc3N2)ccc1Oc1nc(Nc2ccc(F)cc2)nc(N(C)C)n1 (stereo not given)
active: K-562 leukemia 8.16% | RXF 393 renal -4.44%
inactive: NCI-H23 lung 76.6% | NCI-H226 lung 60.9% | NCI-H322M lung 93.8% | HOP-62 NSCLC 74.1% | NCI-H460 lung 13.5% | HOP-92 NSCLC 12.6% | NCI-H522 lung 38.9% | A549/ATCC NSCLC 47.2% | 786-0 renal 38.2% | COLO 205 colon 55.4% | DU-145 prostate 60% | MALME-3M melanoma 54.1% | MDA-MB-231 breast 23.8% | SF-268 CNS 52.2% | SF-295 CNS 53.3% | SF-539 CNS 63.7% | UACC-257 melanoma 47.9% | M14 melanoma 43.2%

COC(=O)c1cc(C(=O)C(Br)Br)n2c1ccc1c3ccccc3ccc12
inactive: NCI-H23 lung 69% | NCI-H226 lung 64.2% | NCI-H322M lung 89.4% | HOP-62 NSCLC 56.7% | NCI-H460 lung 18.4% | HOP-92 NSCLC 54.3% | NCI-H522 lung 60.2% | A549/ATCC NSCLC 40.8% | 786-0 renal 64.6% | COLO 205 colon 55.3% | DU-145 prostate 52.2% | K-562 leukemia 52.3% | MALME-3M melanoma 65.6% | MDA-MB-231 breast 67.7% | RXF 393 renal 141% | SF-268 CNS 68% | SF-295 CNS 54% | SF-539 CNS 54.9% | UACC-257 melanoma 80.1% | M14 melanoma 75.1%

CCCCCCCCc1ccc(C(=O)Nc2cccc(O)c2)cc1
active: HOP-92 NSCLC -4.35%
inactive: NCI-H23 lung 78.9% | NCI-H226 lung 67.8% | NCI-H322M lung 95.9% | HOP-62 NSCLC 101% | NCI-H460 lung 90.5% | NCI-H522 lung 23% | A549/ATCC NSCLC 90.3% | 786-0 renal 73.5% | COLO 205 colon 121% | DU-145 prostate 80.1% | K-562 leukemia 22.6% | MALME-3M melanoma 77.1% | MDA-MB-231 breast 78.9% | RXF 393 renal 86.6% | SF-268 CNS 93.1% | SF-295 CNS 75% | SF-539 CNS 79.7% | UACC-257 melanoma 79.3% | M14 melanoma 76.4%

O=C1/C(=C/C=C/c2ccco2)SC(=S)N1CC(=S)C1C=CS(=O)(=O)C1 (stereo not given)
inactive: NCI-H23 lung 83.1% | NCI-H226 lung 89.1% | NCI-H322M lung 38.8% | HOP-62 NSCLC 130% | NCI-H460 lung 29.2% | HOP-92 NSCLC 121% | NCI-H522 lung 32.5% | A549/ATCC NSCLC 47.7% | 786-0 renal 91.2% | COLO 205 colon 76% | DU-145 prostate 97.4% | K-562 leukemia 75% | MALME-3M melanoma 83.3% | MDA-MB-231 breast 85.8% | RXF 393 renal 79.4% | SF-268 CNS 91% | SF-295 CNS 88.9% | SF-539 CNS 99% | UACC-257 melanoma 92.3% | M14 melanoma 98.9%

NC(=O)c1ccc(-c2ccc3ncnc(N4CCc5cc(F)c(Cl)cc54)c3c2)cn1
inactive: NCI-H23 lung 70.9% | NCI-H226 lung 83.3% | NCI-H322M lung 24.1% | HOP-62 NSCLC 99.9% | NCI-H460 lung 79.6% | HOP-92 NSCLC 15.4% | NCI-H522 lung 94.1% | A549/ATCC NSCLC 63% | 786-0 renal 66.5% | COLO 205 colon 47.9% | DU-145 prostate 49.5% | K-562 leukemia 34.7% | MALME-3M melanoma 78.9% | MDA-MB-231 breast 49.3% | RXF 393 renal 40.9% | SF-268 CNS 95.6% | SF-295 CNS 79.4% | SF-539 CNS 63% | UACC-257 melanoma 110% | M14 melanoma 70.2%

O=C(Nc1ccc(Cl)c(C(F)(F)F)c1)N1CCN(c2cc(-c3cn(-c4ccccc4)nc3-c3cccc(O)c3)ccn2)CC1
active: NCI-H23 lung -27.3% | NCI-H226 lung -16.2% | NCI-H460 lung 7.84% | HOP-92 NSCLC -2.61% | NCI-H522 lung -17.3% | 786-0 renal 8.51% | COLO 205 colon -2.61% | MALME-3M melanoma -31.4% | MDA-MB-231 breast -48.6% | RXF 393 renal -35.4% | SF-268 CNS 2.35% | SF-295 CNS -37.2% | SF-539 CNS 7.9% | UACC-257 melanoma -16.6% | M14 melanoma -19.3%
inactive: NCI-H322M lung 14.8% | HOP-62 NSCLC 14.5% | A549/ATCC NSCLC 14.7% | DU-145 prostate 22.5% | K-562 leukemia 14.8%

Nc1cc2ccccc2c(=O)n1NC(=O)c1ccc(Br)cc1
inactive: NCI-H23 lung 81.8% | NCI-H226 lung 69% | NCI-H322M lung 74.4% | HOP-62 NSCLC 101% | NCI-H460 lung 98.6% | HOP-92 NSCLC 103% | NCI-H522 lung 96.7% | A549/ATCC NSCLC 100% | 786-0 renal 107% | COLO 205 colon 114% | DU-145 prostate 109% | K-562 leukemia 101% | MALME-3M melanoma 89.7% | MDA-MB-231 breast 66.8% | RXF 393 renal 112% | SF-268 CNS 89.8% | SF-295 CNS 103% | SF-539 CNS 67.5% | UACC-257 melanoma 104% | M14 melanoma 91.7%

CCCCNc1ccc2c3c(cccc13)C(=O)N(NCC(O)COc1ccc3c(C)cc(=O)oc3c1)C2=O (stereo not given)
inactive: NCI-H23 lung 87.4% | NCI-H226 lung 87.5% | NCI-H322M lung 91% | HOP-62 NSCLC 97% | NCI-H460 lung 92.6% | HOP-92 NSCLC 78.2% | NCI-H522 lung 83.2% | A549/ATCC NSCLC 87% | 786-0 renal 101% | COLO 205 colon 92.2% | DU-145 prostate 89.2% | K-562 leukemia 75.8% | MALME-3M melanoma 110% | MDA-MB-231 breast 81.4% | RXF 393 renal 91.6% | SF-268 CNS 79.6% | SF-295 CNS 95.5% | SF-539 CNS 91.8% | UACC-257 melanoma 106% | M14 melanoma 90.6%

O=C(N/N=C/c1ccsc1)c1[nH]c2ccc(Br)cc2c1-c1ccccc1
active: NCI-H23 lung -78% | NCI-H226 lung -49.5% | NCI-H322M lung -7.27% | HOP-62 NSCLC -64.7% | NCI-H460 lung -72.5% | HOP-92 NSCLC -50.5% | NCI-H522 lung -70.9% | A549/ATCC NSCLC 3.43% | 786-0 renal -60.8% | COLO 205 colon -63.1% | DU-145 prostate -26.4% | K-562 leukemia 4.77% | MALME-3M melanoma -72.5% | MDA-MB-231 breast -69.9% | RXF 393 renal -47.5% | SF-268 CNS -56.1% | SF-295 CNS -87.5% | SF-539 CNS -95.5% | UACC-257 melanoma -51.9% | M14 melanoma -73.8%

CCCCCCCCCc1ccc(C(=O)Nc2cc(C)ccc2C(=O)OC)cc1
inactive: NCI-H23 lung 102% | NCI-H226 lung 98.9% | NCI-H322M lung 112% | HOP-62 NSCLC 107% | NCI-H460 lung 115% | HOP-92 NSCLC 61.6% | NCI-H522 lung 101% | A549/ATCC NSCLC 114% | 786-0 renal 101% | COLO 205 colon 131% | DU-145 prostate 119% | K-562 leukemia 98.8% | MALME-3M melanoma 99.8% | MDA-MB-231 breast 103% | RXF 393 renal 117% | SF-268 CNS 116% | SF-295 CNS 103% | SF-539 CNS 112% | UACC-257 melanoma 106% | M14 melanoma 105%

Cc1nn(-c2ccccc2)c2nc(C)n(CC(=O)N/N=C/c3ccccc3O)c(=O)c12
inactive: NCI-H23 lung 28.8% | NCI-H226 lung 21.6% | NCI-H322M lung 29.4% | HOP-62 NSCLC 31.3% | HOP-92 NSCLC 62.5% | A549/ATCC NSCLC 26.2% | 786-0 renal 18.5% | COLO 205 colon 16.8% | DU-145 prostate 48.9% | K-562 leukemia 18.4% | MALME-3M melanoma 47.4% | MDA-MB-231 breast 34.2% | RXF 393 renal 25.9% | SF-268 CNS 47.6% | SF-295 CNS 23.6% | SF-539 CNS 21.8%
active: NCI-H460 lung 4.76% | NCI-H522 lung 6.39% | UACC-257 melanoma 2.59% | M14 melanoma 2.09%

O=C(CSc1nnc(-c2ccc(-c3nc4ccc(Cl)cc4[nH]3)cc2)o1)Nc1ccc(Br)cc1
inactive: COLO 205 colon 94.1% | DU-145 prostate 39.1% | K-562 leukemia 15% | SF-268 CNS 28.5% | UACC-257 melanoma 13.1%
active: NCI-H23 lung -34.7% | NCI-H226 lung -46.9% | NCI-H322M lung 9.95% | HOP-62 NSCLC -31.1% | NCI-H460 lung -72.3% | HOP-92 NSCLC -7.8% | NCI-H522 lung -23.3% | A549/ATCC NSCLC -38.9% | 786-0 renal -44.1% | MALME-3M melanoma -20.2% | MDA-MB-231 breast -76% | RXF 393 renal -50.9% | SF-295 CNS 8.38% | SF-539 CNS -96.3% | M14 melanoma 2.92%

From PubChem BioAssay (NCI)
